Measured values: paper PMC11006913
Where a chain is given by its changes, count along the chain named.

Experiments:
Assay in all cases: PBM; 200 nM protein, PBS
Conditions in all cases: dsDNA, one strand shown
HESX1 [1] = biological target: HESX1 (Homo sapiens, UniProt Q9UBX0 95-180, R165K)
CRX [2] = biological target: CRX (Homo sapiens, UniProt O43186 26-111)
PRRX1 [3] = biological target: PRRX1 (Homo sapiens, UniProt P54821 80-166, F113S)
HESX1 [4] = biological target: HESX1 (Homo sapiens, UniProt Q9UBX0 95-180)
CRX [5] = biological target: CRX (Homo sapiens, UniProt O43186 26-111, E42D)
HESX1 [6] = biological target: HESX1 (Homo sapiens, UniProt Q9UBX0 95-180, R109Q)
HESX1 [7] = biological target: HESX1 (Homo sapiens, UniProt Q9UBX0 95-180, P111T)
HESX1 [8] = biological target: HESX1 (Homo sapiens, UniProt Q9UBX0 95-180, F115L)
CRX [9] = biological target: CRX (Homo sapiens, UniProt O43186 26-111, R41L)
PRRX1 [10] = biological target: PRRX1 (Homo sapiens, UniProt P54821 80-166)
VENTX [11] = biological target: T1, VENTX (Homo sapiens, UniProt O95231 78-163, R121Q)
T1 sequence: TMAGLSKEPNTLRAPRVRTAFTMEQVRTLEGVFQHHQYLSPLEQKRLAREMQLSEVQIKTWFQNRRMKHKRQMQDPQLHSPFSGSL

VENTX [12] = biological target: T2, VENTX (Homo sapiens, UniProt O95231 78-163)
T2 sequence: T1 sequence with Q44R

VENTX [13] = biological target: T3, VENTX (Homo sapiens, UniProt O95231 78-163, Y115F)
T3 sequence: T1 sequence with Y38F, Q44R

HOXC9 [14] = biological target: HOXC9 (Homo sapiens, UniProt P31274 178-260, K195R)
HOXA7 [15] = biological target: HOXA7 (Homo sapiens, UniProt P31268 116-202)
HOXC9 [16] = biological target: HOXC9 (Homo sapiens, UniProt P31274 178-260)
HOXC9 [17] = biological target: HOXC9 (Homo sapiens, UniProt P31274 178-260, R193K)
HOXC9 [18] = biological target: HOXC9 (Homo sapiens, UniProt P31274 178-260, R222W)
HOXA7 [19] = biological target: HOXA7 (Homo sapiens, UniProt P31268 116-202, W177C)
NKX3-2 [20] = biological target: NKX3-2 (Homo sapiens, UniProt P78367 192-278, P234S)
NKX3-2 [21] = biological target: NKX3-2 (Homo sapiens, UniProt P78367 192-278)
ALX1 [22] = biological target: ALX1 (Homo sapiens, UniProt Q15699 118-204, L144V)
ALX3 [23] = biological target: ALX3 (Homo sapiens, UniProt O95076 139-225, N203Q)
ALX1 [24] = biological target: ALX1 (Homo sapiens, UniProt Q15699 118-204, L144R)
ALX3 [25] = biological target: ALX3 (Homo sapiens, UniProt O95076 139-225)
ALX3 [26] = biological target: ALX3 (Homo sapiens, UniProt O95076 139-225, L168Q)
ALX3 [27] = biological target: ALX3 (Homo sapiens, UniProt O95076 139-225, L168V)
ALX1 [28] = biological target: ALX1 (Homo sapiens, UniProt Q15699 118-204)
ALX3 [29] = biological target: ALX3 (Homo sapiens, UniProt O95076 139-225, N203S)
Sequence of ALX3 (Homo sapiens, UniProt O95076 139-225, N203S) (O95076 139-225 N203S): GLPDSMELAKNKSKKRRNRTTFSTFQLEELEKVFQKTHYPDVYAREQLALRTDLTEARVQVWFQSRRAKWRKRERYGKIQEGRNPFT

Sequence of HESX1 (Homo sapiens, UniProt Q9UBX0 95-180, P111T) (Q9UBX0 95-180 P111T): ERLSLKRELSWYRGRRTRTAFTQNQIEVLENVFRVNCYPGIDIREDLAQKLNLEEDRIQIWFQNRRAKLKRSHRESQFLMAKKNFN
Sequence of HESX1 (Homo sapiens, UniProt Q9UBX0 95-180, F115L) (Q9UBX0 95-180 F115L): as the sequence (Q9UBX0 95-180 P111T) above, with T17P, F21L counted along it
Sequence of HESX1 (Homo sapiens, UniProt Q9UBX0 95-180, R165K) (Q9UBX0 95-180 R165K): as the sequence (Q9UBX0 95-180 P111T) above, with T17P, R71K counted along it
Sequence of HESX1 (Homo sapiens, UniProt Q9UBX0 95-180) (Q9UBX0 95-180): as the sequence (Q9UBX0 95-180 P111T) above, with T17P counted along it
Sequence of HESX1 (Homo sapiens, UniProt Q9UBX0 95-180, R109Q) (Q9UBX0 95-180 R109Q): as the sequence (Q9UBX0 95-180 P111T) above, with R15Q, T17P counted along it
Sequence of HOXA7 (Homo sapiens, UniProt P31268 116-202) (P31268 116-202): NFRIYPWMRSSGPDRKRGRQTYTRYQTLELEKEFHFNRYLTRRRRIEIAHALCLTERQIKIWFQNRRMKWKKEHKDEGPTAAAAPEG
Sequence of HOXA7 (Homo sapiens, UniProt P31268 116-202, W177C) (P31268 116-202 W177C): as the sequence (P31268 116-202) above, with W62C counted along it
Sequence of ALX3 (Homo sapiens, UniProt O95076 139-225) (O95076 139-225): as the sequence (O95076 139-225 N203S) above, with S65N counted along it
Sequence of ALX1 (Homo sapiens, UniProt Q15699 118-204, L144R) (Q15699 118-204 L144R): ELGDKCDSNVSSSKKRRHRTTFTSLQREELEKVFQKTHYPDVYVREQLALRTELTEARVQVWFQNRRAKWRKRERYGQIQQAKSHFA
Sequence of ALX3 (Homo sapiens, UniProt O95076 139-225, L168V) (O95076 139-225 L168V): as the sequence (O95076 139-225 N203S) above, with L30V, S65N counted along it
Sequence of CRX (Homo sapiens, UniProt O43186 26-111) (O43186 26-111): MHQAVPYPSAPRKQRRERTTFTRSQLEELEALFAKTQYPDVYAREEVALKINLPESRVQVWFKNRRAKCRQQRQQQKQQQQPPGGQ
Sequence of NKX3-2 (Homo sapiens, UniProt P78367 192-278, P234S) (P78367 192-278 P234S): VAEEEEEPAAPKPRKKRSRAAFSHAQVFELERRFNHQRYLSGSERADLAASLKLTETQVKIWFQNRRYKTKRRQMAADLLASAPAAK
Sequence of HOXC9 (Homo sapiens, UniProt P31274 178-260, R222W) (P31274 178-260 R222W): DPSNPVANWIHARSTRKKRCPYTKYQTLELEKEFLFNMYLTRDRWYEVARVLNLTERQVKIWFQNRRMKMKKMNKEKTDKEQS
Sequence of HOXC9 (Homo sapiens, UniProt P31274 178-260) (P31274 178-260): as the sequence (P31274 178-260 R222W) above, with W45R counted along it
Sequence of CRX (Homo sapiens, UniProt O43186 26-111, R41L) (O43186 26-111 R41L): as the sequence (O43186 26-111) above, with R16L counted along it
Sequence of ALX3 (Homo sapiens, UniProt O95076 139-225, N203Q) (O95076 139-225 N203Q): as the sequence (O95076 139-225 N203S) above, with S65Q counted along it
Sequence of ALX1 (Homo sapiens, UniProt Q15699 118-204) (Q15699 118-204): as the sequence (Q15699 118-204 L144R) above, with R27L counted along it
Sequence of ALX1 (Homo sapiens, UniProt Q15699 118-204, L144V) (Q15699 118-204 L144V): as the sequence (Q15699 118-204 L144R) above, with R27V counted along it
Sequence of HOXC9 (Homo sapiens, UniProt P31274 178-260, R193K) (P31274 178-260 R193K): as the sequence (P31274 178-260 R222W) above, with R16K, W45R counted along it
Sequence of HOXC9 (Homo sapiens, UniProt P31274 178-260, K195R) (P31274 178-260 K195R): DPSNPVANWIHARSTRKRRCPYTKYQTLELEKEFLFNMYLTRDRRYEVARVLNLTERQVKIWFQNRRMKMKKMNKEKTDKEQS
Sequence of ALX3 (Homo sapiens, UniProt O95076 139-225, L168Q) (O95076 139-225 L168Q): as the sequence (O95076 139-225 N203S) above, with L30Q, S65N counted along it
Sequence of NKX3-2 (Homo sapiens, UniProt P78367 192-278) (P78367 192-278): as the sequence (P78367 192-278 P234S) above, with S43P counted along it
Sequence of CRX (Homo sapiens, UniProt O43186 26-111, E42D) (O43186 26-111 E42D): as the sequence (O43186 26-111) above, with E17D counted along it
Sequence of PRRX1 (Homo sapiens, UniProt P54821 80-166) (P54821 80-166): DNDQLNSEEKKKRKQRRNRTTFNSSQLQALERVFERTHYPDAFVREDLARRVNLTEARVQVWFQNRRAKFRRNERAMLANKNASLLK
Sequence of PRRX1 (Homo sapiens, UniProt P54821 80-166, F113S) (P54821 80-166 F113S): as the sequence (P54821 80-166) above, with F34S counted along it

For GCCGTCGC, the binding signal (HESX1 [1]) was 6.39 upbm affinity estimate (log intensity, higher = more binding, comparable within an allelic series), the binding signal (CRX [2]) was 8.32 upbm affinity estimate (log intensity, higher = more binding, comparable within an allelic series) and the binding signal (PRRX1 [3]) was 9.29 upbm affinity estimate (log intensity, higher = more binding, comparable within an allelic series). The binding signal (HESX1 [4]) was 6.51 upbm affinity estimate (log intensity, higher = more binding, comparable within an allelic series), the binding signal (CRX [5]) was 8.21 upbm affinity estimate (log intensity, higher = more binding, comparable within an allelic series) and the binding signal (HESX1 [6]) was 6.58 upbm affinity estimate (log intensity, higher = more binding, comparable within an allelic series). The binding signal (HESX1 [7]) was 6.45 upbm affinity estimate (log intensity, higher = more binding, comparable within an allelic series), the binding signal (HESX1 [8]) was 6.53 upbm affinity estimate (log intensity, higher = more binding, comparable within an allelic series) and the binding signal (CRX [9]) was 8.17 upbm affinity estimate (log intensity, higher = more binding, comparable within an allelic series). The binding signal (PRRX1 [10]) was 9.58 upbm affinity estimate (log intensity, higher = more binding, comparable within an allelic series).
GCCAGCGA was tested, and the binding signal (HESX1 [1]) was 6.34 upbm affinity estimate (log intensity, higher = more binding, comparable within an allelic series), the binding signal (VENTX [11]) was 8.16 upbm affinity estimate (log intensity, higher = more binding, comparable within an allelic series) and the binding signal (VENTX [12]) was 8.16 upbm affinity estimate (log intensity, higher = more binding, comparable within an allelic series). For the same sequence, the binding signal (VENTX [13]) was 8.18 upbm affinity estimate (log intensity, higher = more binding, comparable within an allelic series), the binding signal (HESX1 [4]) was 6.55 upbm affinity estimate (log intensity, higher = more binding, comparable within an allelic series) and the binding signal (HESX1 [6]) was 6.49 upbm affinity estimate (log intensity, higher = more binding, comparable within an allelic series). For the same sequence, the binding signal (HESX1 [7]) was 6.48 upbm affinity estimate (log intensity, higher = more binding, comparable within an allelic series) and the binding signal (HESX1 [8]) was 6.56 upbm affinity estimate (log intensity, higher = more binding, comparable within an allelic series).
For CCGTAGGC, the binding signal (HESX1 [1]) was 6.41 upbm affinity estimate (log intensity, higher = more binding, comparable within an allelic series), the binding signal (HOXC9 [14]) was 9.73 upbm affinity estimate (log intensity, higher = more binding, comparable within an allelic series) and the binding signal (HOXA7 [15]) was 8.48 upbm affinity estimate (log intensity, higher = more binding, comparable within an allelic series). For the same sequence, the binding signal (HESX1 [4]) was 6.44 upbm affinity estimate (log intensity, higher = more binding, comparable within an allelic series), the binding signal (HOXC9 [16]) was 9.68 upbm affinity estimate (log intensity, higher = more binding, comparable within an allelic series) and the binding signal (HOXC9 [17]) was 9.78 upbm affinity estimate (log intensity, higher = more binding, comparable within an allelic series). The binding signal (HESX1 [6]) was 6.53 upbm affinity estimate (log intensity, higher = more binding, comparable within an allelic series), the binding signal (HESX1 [7]) was 6.41 upbm affinity estimate (log intensity, higher = more binding, comparable within an allelic series) and the binding signal (HOXC9 [18]) was 9.77 upbm affinity estimate (log intensity, higher = more binding, comparable within an allelic series). For the same sequence, the binding signal (HESX1 [8]) was 6.48 upbm affinity estimate (log intensity, higher = more binding, comparable within an allelic series), the binding signal (HOXA7 [19]) was 8.4 upbm affinity estimate (log intensity, higher = more binding, comparable within an allelic series) and the binding signal (NKX3-2 [20]) was 10.5 upbm affinity estimate (log intensity, higher = more binding, comparable within an allelic series). The binding signal (NKX3-2 [21]) was 10.4 upbm affinity estimate (log intensity, higher = more binding, comparable within an allelic series).
In the case of CCGAGCCG, the binding signal (HESX1 [1]) is reported as 6.36 upbm affinity estimate (log intensity, higher = more binding, comparable within an allelic series), the binding signal (HOXA7 [15]) is reported as 8.34 upbm affinity estimate (log intensity, higher = more binding, comparable within an allelic series) and the binding signal (HESX1 [4]) is reported as 6.14 upbm affinity estimate (log intensity, higher = more binding, comparable within an allelic series). The binding signal (ALX1 [22]) was 6.19 upbm affinity estimate (log intensity, higher = more binding, comparable within an allelic series), the binding signal (ALX3 [23]) was 7.62 upbm affinity estimate (log intensity, higher = more binding, comparable within an allelic series) and the binding signal (ALX1 [24]) was 6.2 upbm affinity estimate (log intensity, higher = more binding, comparable within an allelic series). For the same sequence, the binding signal (ALX3 [25]) was 7.46 upbm affinity estimate (log intensity, higher = more binding, comparable within an allelic series), the binding signal (HESX1 [6]) was 6.38 upbm affinity estimate (log intensity, higher = more binding, comparable within an allelic series) and the binding signal (ALX3 [26]) was 7.56 upbm affinity estimate (log intensity, higher = more binding, comparable within an allelic series). For the same sequence, the binding signal (HESX1 [7]) was 6.22 upbm affinity estimate (log intensity, higher = more binding, comparable within an allelic series), the binding signal (ALX3 [27]) was 7.69 upbm affinity estimate (log intensity, higher = more binding, comparable within an allelic series) and the binding signal (HESX1 [8]) was 6.62 upbm affinity estimate (log intensity, higher = more binding, comparable within an allelic series). The binding signal (HOXA7 [19]) was 8.22 upbm affinity estimate (log intensity, higher = more binding, comparable within an allelic series), the binding signal (ALX1 [28]) was 6.32 upbm affinity estimate (log intensity, higher = more binding, comparable within an allelic series) and the binding signal (ALX3 [29]) was 7.67 upbm affinity estimate (log intensity, higher = more binding, comparable within an allelic series).
CGACGCGA was tested, and the binding signal (HESX1 [1]) was 6.36 upbm affinity estimate (log intensity, higher = more binding, comparable within an allelic series), the binding signal (VENTX [11]) was 7.97 upbm affinity estimate (log intensity, higher = more binding, comparable within an allelic series) and the binding signal (VENTX [12]) was 8.03 upbm affinity estimate (log intensity, higher = more binding, comparable within an allelic series). The binding signal (VENTX [13]) was 8.13 upbm affinity estimate (log intensity, higher = more binding, comparable within an allelic series), the binding signal (HESX1 [4]) was 6.45 upbm affinity estimate (log intensity, higher = more binding, comparable within an allelic series) and the binding signal (HESX1 [6]) was 6.44 upbm affinity estimate (log intensity, higher = more binding, comparable within an allelic series). For the same sequence, the binding signal (HESX1 [7]) was 6.38 upbm affinity estimate (log intensity, higher = more binding, comparable within an allelic series) and the binding signal (HESX1 [8]) was 6.54 upbm affinity estimate (log intensity, higher = more binding, comparable within an allelic series).
